Test results: PMC4336329 (PLoS ONE, 2015)
Screen size: about 310,000 compounds; about 14,000 (4.5%) showed an effect of 50% or more. Effects have a minus sign here. Only a selection was taken, and strong results are over-represented in it overall.

The molecules below were run against human ether-à-go-go-related gene (hERG) potassium channel (human, UniProt Q12809) (assay: primary screen, population patch clamp on CHO cells stably expressing hERG; higher = less effect of the substance).
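Further: peak tail current of the secondary pulse compared with the same well before compound.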

Chain of human ether-à-go-go-related gene (hERG) potassium channel (Q12809 whole entry, looked up): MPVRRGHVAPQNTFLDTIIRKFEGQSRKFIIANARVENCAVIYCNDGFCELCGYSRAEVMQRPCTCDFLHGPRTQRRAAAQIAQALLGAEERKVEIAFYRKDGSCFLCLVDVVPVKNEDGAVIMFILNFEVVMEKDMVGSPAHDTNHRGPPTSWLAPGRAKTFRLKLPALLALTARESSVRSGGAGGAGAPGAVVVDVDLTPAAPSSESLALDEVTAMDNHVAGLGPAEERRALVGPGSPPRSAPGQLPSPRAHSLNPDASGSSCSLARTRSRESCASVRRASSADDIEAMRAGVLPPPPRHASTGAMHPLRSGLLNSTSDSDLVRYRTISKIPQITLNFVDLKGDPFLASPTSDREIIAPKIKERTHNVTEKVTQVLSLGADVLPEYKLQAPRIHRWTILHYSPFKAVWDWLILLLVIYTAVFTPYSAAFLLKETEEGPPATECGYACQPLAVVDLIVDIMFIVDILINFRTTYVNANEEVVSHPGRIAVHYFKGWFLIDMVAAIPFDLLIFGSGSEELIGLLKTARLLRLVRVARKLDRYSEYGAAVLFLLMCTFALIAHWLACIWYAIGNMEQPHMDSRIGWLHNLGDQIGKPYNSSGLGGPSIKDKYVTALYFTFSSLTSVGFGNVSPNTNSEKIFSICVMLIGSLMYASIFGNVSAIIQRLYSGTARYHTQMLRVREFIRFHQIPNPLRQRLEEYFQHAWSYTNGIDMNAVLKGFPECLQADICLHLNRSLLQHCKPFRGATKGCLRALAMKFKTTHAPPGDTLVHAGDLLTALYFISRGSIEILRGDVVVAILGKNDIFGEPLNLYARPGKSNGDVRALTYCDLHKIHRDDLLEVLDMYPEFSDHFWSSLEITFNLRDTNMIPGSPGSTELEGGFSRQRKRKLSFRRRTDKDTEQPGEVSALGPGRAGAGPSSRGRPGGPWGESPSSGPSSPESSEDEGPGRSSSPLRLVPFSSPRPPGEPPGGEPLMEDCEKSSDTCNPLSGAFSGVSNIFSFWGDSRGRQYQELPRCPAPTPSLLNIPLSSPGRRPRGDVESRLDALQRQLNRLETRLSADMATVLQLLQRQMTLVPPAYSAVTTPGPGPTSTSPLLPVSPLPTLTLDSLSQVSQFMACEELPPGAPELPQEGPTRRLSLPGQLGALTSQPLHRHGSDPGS

SMILES	hERG current change (%, negative = inhibition) at 10uM [%]
CC[N+](CC)(CC)CC(=O)Nc1ccc(SC(F)F)cc1.[Cl-]	-3.41
Cc1ccc(C(=O)N2CCN(c3ccc([N+](=O)[O-])c(NCc4ccco4)c3)CC2)cc1	-50.5
Cc1cc(N=Nc2ccc(Cl)cc2)cc(CN2CCOCC2)c1O	11.6
COc1cc(C2c3[nH]c4ccccc4c3CCN2Cc2cn(C)nc2C)ccc1F (stereo not shown)	1.02
C/C(=N/Nc1ccccc1[N+](=O)[O-])c1ccc([N+](=O)[O-])cc1	5.07
Cc1ccc(C)c(C(=O)COC(=O)Cn2[nH]c(=O)c3ccccc3c2=O)c1	5.51
COc1ccc(N2C(=O)/C(=C\c3ccco3)N=C2SCC(=O)NC(C)C)cc1Cl	4.42
Clc1ccc2c(c1)C(OC1CN3CCC1CC3)c1ccccc1CS2.O=C(O)/C=C\C(=O)O (stereo not shown)	-50.6
Oc1ccc(CN2CCc3ccccc3C2)c2cccnc12	-48.8
CCOc1ccc2[nH]c(=O)c(CN(CCCN3CCOCC3)Cc3nnnn3Cc3ccc(OC)cc3)cc2c1	-60.9
Cc1nc2ccccc2c(=O)n1/N=C/c1ccccc1	-0.523
O=C(O)CC1SC(=O)NC1=O (stereo not shown)	4.76
O=C(NCc1ccccc1)C1CCCN1S(=O)(=O)c1ccc(Cl)cc1 (stereo not shown)	-7.85
CCOC(=O)N1CCc2c(sc3ncn(C)c(=O)c23)C1	5.05
O=C(NCCc1ccccc1)C1CCN(S(=O)(=O)N2CCCCC2)CC1	2.19
COC(=O)c1ccc(CN2CCN(CC(C)C)C(CCO)C2)cc1 (stereo not shown)	-3.11
COc1ccc(Br)cc1CNc1ccc(S(N)(=O)=O)cc1	-14.1
Cc1c(NC(=O)COc2cccc(Cl)c2Cl)c(=O)n(-c2ccccc2)n1C	-71.4
O=C(c1ccc2nc(N3CCOCC3)sc2c1)N1CCN(C(=O)c2ccco2)CC1	-47.4
COc1ccc(N2CC(C(=O)Nc3ccc(S(=O)(=O)N4CCOCC4)cc3)CC2=O)cc1 (stereo not shown)	13.4
CCN(CC)CCN(C(=O)c1cc(Cl)sc1Cl)c1nc2cc3c(cc2s1)OCO3.Cl	-24.7
CC(c1ccco1)N(C(=O)c1ccccc1NS(=O)(=O)c1ccc(Cl)c([N+](=O)[O-])c1)c1ccccn1 (stereo not shown)	-6.14

SMILES	hERG current change (%, negative = inhibition) at 10uM [%]
COc1ccc(Br)cc1C(=O)N/N=C/c1cccnc1	-8.72
CCOC(=O)c1ncn2c1CN(C)C(=O)c1cc(F)ccc1-2	8.55
COCCN(C(=O)COC(=O)c1cnc(C)cn1)c1c(N)n(Cc2ccccc2)c(=O)[nH]c1=O	-4.85
Cc1cc(N2CCCC2=O)ccc1S(=O)(=O)Nc1c(C)nn(C)c1C	12.3
CCC(=O)N1CCN(c2ccc(NC(=S)NC(=O)COc3ccccc3)cc2)CC1	-21.6
Cc1ccc2c(c1)c1nnc(SCC(=O)N3CCCc4ccccc43)nc1n2CC(=O)O	20.2
CCOC(=O)c1cnc2ccc(C(=O)OC)cc2c1NCCN1CCOCC1	-30.2
CN1CCN(c2ccc(S(=O)(=O)N3CCCCC3)cc2NC(=O)c2ccc(F)cc2F)CC1	-68.4
COC(=O)CN1C(C)=Nc2ccc(C)cc2C1c1ccccc1 (stereo not shown)	-43.1
Cc1ccc(S(=O)(=O)NCC(=O)N(CC(=O)NCc2ccco2)Cc2ccc(F)cc2)cc1	5.19
O=C(Nc1cc(C(F)(F)F)ccc1N1CCCCC1)c1ccco1	21.2
CCN(CC)S(=O)(=O)c1ccc2c(c1)nc(SC(C)C(N)=O)n2-c1ccc(OC)cc1 (stereo not shown)	-51.7
CCN(CC)S(=O)(=O)c1cccc(-c2nnc(SC(C)C#N)n2Cc2ccccc2)c1 (stereo not shown)	-7.34
CCN(CC(=O)NCc1ccc(Cl)cc1)C(=O)c1cc(S(=O)(=O)NCc2ccccc2)ccc1C	-25.6
O=C(Nc1ccc(Cl)cc1)C1C2C=CC3(O2)C1C(=O)N(CCN1CCCCC1)C3C(=O)NC1CCCCC1 (stereo not shown)	-44.1
C/C(=N\NC(=O)CNC(=O)c1ccc2c(c1)OCCO2)c1ccco1	10.7
Cc1ccc(C(=O)NC(C)C2CC3CCC2C3)cc1 (stereo not shown)	19.1
CCOc1ccc(N2C(=O)CC(N3CCN(C(=O)c4ccco4)CC3)C2=O)cc1 (stereo not shown)	-9.91
c1csc(C2C3=C(Nc4ncnn42)c2ccccc2OC3)c1 (stereo not shown)	11.4
O=C(CSc1ccccc1)N1CCN(C(=O)c2ccco2)CC1	-10.1
O=c1c2cn[nH]c2nc(SCc2cc(=O)n3cc(Br)ccc3n2)n1-c1ccc(Br)cc1	-24.8
COc1ccc(NC(=O)CN(C)C(=O)c2ccc(NC3CC3)c([N+](=O)[O-])c2)cc1	-72.8

SMILES	hERG current change (%, negative = inhibition) at 10uM [%]
O=C(NC1CCN(Cc2ccccc2)CC1)c1cccc(S(=O)(=O)Nc2ccc(F)cc2)c1	-63.8
FC(F)(F)c1ccc2c(c1)nnn2C1CCN(Cc2nnnn2Cc2ccccc2)CC1	-50.9
Cc1cc2ccccc2c(=O)n1CC(=O)NCc1ccco1	13.8
CN(C)c1nc(N)c([N+](=O)[O-])c(N2CCCCCC2)n1	2.69
Fc1ccc(NC(=S)N2CCN(C/C=C/c3ccccc3)CC2)c(F)c1	-25.8
COc1ccc(/C=C/C(=O)N(Cc2ccccc2)c2ccccn2)cc1OC	-76.6
COCCNC(=S)Nc1ccc2nc(N3CCCC3)cc(C)c2c1	-71.6
CCN1C(=O)/C(=C/C2=Cc3ccccc3OC2C)SC1=S (stereo not shown)	14.7
COc1ccc(S(=O)(=O)NCC(c2ccc3c(c2)OCO3)N2CCOCC2)cc1 (stereo not shown)	-6.41
CCn1cc(C(=O)O)c(=O)c2cc(Br)ccc21	-46.7
C=CCNC(=O)/C(=C\c1ccc(OC)cc1)NC(=O)c1ccc([N+](=O)[O-])cc1	-77.1
Clc1ccc(-c2csc(N3CCc4ccccc4C3)n2)cc1	14.3
CC(C)(C)NC(=O)C(c1ccco1)N(C(=O)Cn1nnc(-c2ccc(F)cc2)n1)c1ccccc1 (stereo not shown)	-17.5
COCCNC(=O)CN1C(=O)COc2ccc(Cl)cc21	21.8
Cc1cccc(NC(=O)c2cc([N+](=O)[O-])ccc2NCC2CCCO2)n1 (stereo not shown)	-80.9
Cn1c(-c2ccc(N)cc2)nc2ccccc21	-3.42
O=C1c2ccc(Oc3ccc4c(c3)C(=O)N(CCCCO)C4=O)cc2C(=O)N1CCCCO	-24.1
O=C(CSc1nc(C(F)(F)F)cc(=O)[nH]1)N1CCCC1	19
CCOC(=O)c1cnc2ccccc2c1NCCO	-34.8
COc1ccc(N)c2c1C(=O)c1ccccc1C2=O	-10.4
C=CCn1c(O)c(C(C)=NCCc2ccccc2)c(=O)[nH]c1=O	-14.7
COc1cc2c(cc1OC)C(=S)NC1(CCCC1)C2	9.36

SMILES	hERG current change (%, negative = inhibition) at 10uM [%]
Cc1ccccc1-c1nc(CN2CCC(C(=O)NCCCN3CCCC3)CC2)c(C)o1	14.4
COc1ccc(OC)c(NC(=O)CSc2ccc(-c3cccnc3)nn2)c1	-17.6
O=C(N/C(=C/c1cccs1)C(=O)N1CCCC1)c1ccccc1	6.44
COc1cccc(CC2(CO)CCN(C(=O)NCCc3ccccc3)CC2)c1	0.136
NS(=O)(=O)c1ccc(NC(=O)CN2CCN(S(=O)(=O)c3ccc(F)cc3)CC2)cc1	7.15
O=C(CN1CCN(Cc2ccccc2)C1=O)NCCCN1CCOCC1	5.12
CCCN(Cc1nnc(-c2ccccc2Cl)o1)C(=O)c1cccc(S(=O)(=O)N2CCOCC2)c1	-6.05
Cc1cc(NC(=O)c2nn3cccnc3c2Cl)no1	6.12
Cc1[nH][nH]c(=O)c1C=Nc1ccc(C(F)(F)F)cc1	17.4
O=c1c2ccccc2ncn1Cc1ccco1	-19.8
Cc1ccccc1N1CCN(C2CCCN(C(=O)c3cc(CC(C)C)nn3C)C2)CC1 (stereo not shown)	-31.7
c1coc(-c2nnc(SCc3cn4ccccc4n3)o2)c1	-29.7
Cc1ccc(-n2ncc(C(=O)Nc3cc(Cl)ccc3Cl)c2C2CCNCC2)cc1.Cl	-62
CN(C)C(=O)c1nc2ccc(Cl)cn2c1CN1CCCC(OCc2ccccc2)C1 (stereo not shown)	-36.2
CCn1nc(C)c(CN2CCc3c([nH]c4ccccc34)C2C(C)(C)C)c1C (stereo not shown)	-3.17
CCOC(=O)c1c(NC(=O)CSc2nnc(-c3ccccc3)o2)sc(C(C)=O)c1C	5.01
COc1cc(C)c(S(=O)(=O)NOCc2ccc([N+](=O)[O-])cc2)c(C)c1C	8.43
COCCN(CC(=O)Nc1cccc(C)c1C)C(=O)c1cc(-c2ccncc2)nc2ccccc12	-57.3
CCOC(=O)c1oc2ccccc2c1CN1CCCCC1.Cl	-55
Cc1nn2c(NCCCN(C)C)c3c(nc2c1-c1ccccc1)CCC3	-59.4
Cc1c(C(=O)Nc2nnc(C3CC3)s2)oc2c(Cl)cccc12	8.02
COc1cc(/C=C2/SC(=S)N(CC(=O)O)C2=O)ccc1OCC(=O)Nc1ccc(C)c(C)c1	-6.69
